Pf Dd2 growth – Plasmodium falciparum Dd2 growth inhibition; P. falciparum Dd2 growth, SYBR Green, 72 h; Potency, µM (series often up to 28.9 µM), without a hit: top-dose activity, negative = inhibition, most hits filed as inhibitors; 120,000 tested, 4.3% active; active = well fitted inhibition curve with a large enough effect;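 also: plate controls were DMSO vehicle for no effect and reference drug for full effect; nearly all actives have a fitted effect of over 65% in size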
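Infected erythrocytes (Dd2, 0.3% parasitemia, 2.5% hematocrit final) are added to compound in RPMI-1640/Albumax II medium, grown 72 h at 37C in low oxygen, then lysed with saponin/Triton-X containing SYBR Green and read by fluorescence.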
The depositor's hits bear a star; i = inactive; [ ] = remark or other dose. This excerpt belongs to a sample that is enriched for hits. Potency is read from the fitted curve at half-maximal effect.

SMILES | Pf Dd2 growth
O=C(c1ccc[n+]([O-])c1)N1CCC2(CCCN(CC3CCCCC3)C2=O)C1 (centres undefined) | 2%
CC(C)c1ccc(NC(=O)Cn2cc(S(=O)(=O)N3CCN(c4ccccc4F)CC3)c3ccccc3c2=O)cc1 | 10µM*
CCOc1ccc(NC(=O)c2oc3ccccc3c2NC(=O)COc2cccc(OC)c2)cc1 | 13%
CCCN(Cc1ccc(F)cc1)C(=O)c1cnc(-c2ccc(C)cc2)[nH]c1=O | 19%
COc1ccc(CN2COc3ccc4c(C)cc(=O)oc4c3C2)cc1 | 10µM*
CN1CCC(C(=O)N2Cc3ccccc3CC3(CCN(Cc4ccccn4)C3)C2)CC1 (centres undefined) | -21%
CC(=O)c1cccc(NC(=O)Cn2cccc2-c2nc(-c3ccc4c(c3)OCO4)no2)c1 | i
COc1ccc2[nH]c(C[C@@H]3C[C@@H](C(C)C)[C@H](CNC(=O)c4cccnc4)C=C3C)nc2n1 | 11µM*
Cc1cc(=O)[nH]c(NCCNc2nccc(-c3cccnc3)n2)n1 | 0%
COc1ccc(CN2C(=O)[C@@H]3C[C@@H](CN3C3CCCC3)Oc3ccccc32)cc1 | 10µM*
CCC(=O)N1C[C@@H](Oc2ccccc2)C[C@H]1C(=O)N1CCOCC1 | 1%
COCCn1ncc(N2CCC(C(=O)N(C)CC(=O)Nc3ccc(F)cc3)C2)cc1=O (centres undefined) | i
CCC(C)NC(=O)c1sc2nc(C)c(C(=O)Nc3ccc(C)cc3C)c(-c3ccccc3Cl)c2c1N (centres undefined) | 3.2µM*
Cc1cc(C(=O)NCC2Cn3cccc3C(=O)N2Cc2ccccc2)n(C)n1 (centres undefined) | 35%
Cc1noc(C2CC3(CCN(C(=O)COc4ccc(F)cc4)CC3)CN2C)n1 (centres undefined) | -6%
COc1cccc(CNC(=O)CCC2CCN(C(=O)c3ccccc3F)CC2)c1OC | -19%
Cc1ccc(NC(=O)c2cc3c(-c4ccccc4)nn(-c4ccccc4)c3s2)cc1 | 2.8µM*
O=C(N1CCC(c2n[nH]c(=O)n2-c2ccccc2)CC1)C1(c2ccccc2)CC1 | -9%
CC(C)c1noc([C@@H]2C[C@H](NC(=O)Nc3ccccc3)CN2C)n1 | i
Nc1nnnn1CC(=O)NCc1cccnc1Oc1ccc(F)cc1F | -18%
COc1ccc(-n2cc(C(=O)Nc3cc(F)ccc3F)c3ccccc3c2=O)cc1 | i
COc1ccc(-n2c(C)c(C(C)=O)c3cc(OC(=O)COc4ccccc4)ccc32)cc1 | -18%
CN1C(=O)CS(=O)(=O)C12CCN(C(=O)c1ccc(F)cc1)CC2 | 8%
O=C(c1cnccn1)N1CCC(N2C(=O)C(O)C23CCCCC3)CC1 (centres undefined) | 1%
CS(=O)(=O)c1ccc(OCC2(CNCc3cccc(C(F)(F)F)c3)C[C@@H](O)[C@@H](O)C2)cc1 (some centres undefined) | i
SMILES | Pf Dd2 growth
CCC(C(=O)N1CCN(c2ccccc2)CC1)n1c(C)c2cnn(-c3ccccc3)c(=O)c2c1C (centres undefined) | 11µM*
C[S+](=O)([O-])CCn1ncc2cc(OCc3cccc(-c4cccc(CO)c4)c3)ccc21 | 64%[44.1 µM]
Cn1ncc(N2CCC(NC(=O)CCC3CCCCC3)CC2)cc1=O | 2%
Cc1ccncc1C(=O)N1CCCC(c2nc(-c3cccnc3)no2)CCNC(=O)CC1 (centres undefined) | 0%
O=C(NCCc1noc(C2CC2)n1)Nc1cccc(C(F)(F)F)c1 | i
COc1cccc(NC(=O)c2cnc(-c3ccc(C)cc3)nc2-c2ccncc2)c1 | -23%
COc1ccc(N2CCN(C(=O)c3ccc4c(c3)N(Cc3cccc(Cl)c3)C(=O)c3ccccc3S4(=O)=O)CC2)cc1 | -5%
O=C(CCc1nc2ccccc2s1)N1CCC(c2noc(-c3ccncc3)n2)C1 (centres undefined) | 24%[5.79 µM]
Fc1ccc2nc([C@H]3CCN(Cc4ncc[nH]4)C3)[nH]c2c1 | i
CCC(C(=O)Nc1cc(F)ccc1F)n1nc(C)c2c(C)n(-c3ccc(C)cc3)nc2c1=O (centres undefined) | 1%
CN1C(=O)CCC2(CNC(=O)Cc3c[nH]c4ccccc34)CCCC=C12 (centres undefined) | -2%
Cc1ccc(CNC(=O)N2CCC(Cn3c(C)cnc3C3CCOCC3)CC2)cc1 | -24%
Cn1cc(S(=O)(=O)c2ccccc2)c(=O)c2cc(F)c(N3CCCCCC3)cc21 | 8.9µM*
CN1CCN(Cc2cn3c(=O)n(C)cc(-c4cccc(N(C)C)c4)c3n2)CC1 | -4%[44.1 µM]
CS(=O)(=O)c1ccc(-c2cnc([C@@H]3COCCN3Cc3ccccc3O)[nH]2)cc1 | i
CCN1c2cc(C(=O)NCc3ccc(C)cc3)ccc2C(=O)N2CCCCCC21 (centres undefined) | -9%
CCN(CCCNC(=O)c1cc2c(=O)n(C)c3ccccc3c2s1)Cc1ccccc1 | 5µM*
COc1cccc(-c2nc(-c3nnn4c3COC(c3ccc(C)cc3)C4)no2)c1 (centres undefined) | -5%
CCCCc1cc(C[C@@H]2C[C@H](NC(=O)C(C)(C)C)C2(C)C)no1 | i
CC(C)NC(=O)N1CCC2(CC1)CN(C(=O)c1ccc3[nH]ccc3c1)Cc1ccccc1O2 | 13µM*
C=CCN(C)C(=O)C[C@@H]1c2nc(NC(=O)COC)sc2C[C@@H]2[C@](C)(CO)[C@H](O)CC[C@]21C | -8%
CCOc1cc(C2c3c(oc4ccccc4c3=O)C(=O)N2Cc2ccc(OC)cc2)ccc1O (centres undefined) | -5%
CNC(=O)[C@@H](c1ccc(Cl)cc1)N1CCC[C@H]1C(=O)NCCOC | 9%[44.1 µM]
CCOc1ccccc1NC(=O)Nc1nnc(N2CCCCCC2)s1 | -26%
O=C1Nc2ccccc2C12CCN(Cc1cccnc1)C2 (centres undefined) | -21%[44.1 µM]
SMILES | Pf Dd2 growth
COc1ccccc1C(=O)N1CCC(n2c(=O)[nH]c3ccccc32)CC1 | -3%
NC(=O)[C@@H]1CCCN1CC[C@H]1CN(C(=O)C2CCCC2)CC[C@H]1CC(=O)O | 1%[44.1 µM]
Fc1ccc(CN2CCCC3(CC(c4cccc(C(F)(F)F)c4)=NO3)C2)cc1 (centres undefined) | -16%
COCC(=O)Nc1nc2c(s1)C[C@]1(C)CC[C@@H]3[C@H](OC(=O)[C@H]3C)[C@H]1[C@@H]2C | -4%[44.1 µM]
O=C1c2[nH]nc(-c3ccccc3O)c2C(c2ccc(F)cc2)N1CCO (centres undefined) | -9%
CC(=O)N1CC2(Cc3ccccc31)CN(C(=O)C1CC1)C2 | -20%[44.1 µM]
CCOc1ccccc1C(=O)N1C[C@@H](CO)[C@H](c2nc(C3CC3)no2)C1 | -26%
CCOC(=O)c1ccc(NC(=O)C2CCCN(c3ncnc4onc(C)c34)C2)cc1 (centres undefined) | 7.9µM*
Cc1ccc(Cn2c(SCc3ccc(C(=O)NCCc4ccccc4)cc3)nc3ccncc32)cc1 | 6.3µM*
CCCNC(=O)CC1CCCN(c2cnn(CC3CC3)c(=O)c2)C1 (centres undefined) | -3%
Cn1ncc2c(C(=O)NCC3CC3)cc(-c3cccnc3)nc21 | 13µM*
CCc1nc2c(c(-c3ccc(Cl)cc3)n1)CN(C(=O)c1ccc(F)cc1)CC2 | -4%
CNc1nc(NCCC2CN(c3cnn(C)c(=O)c3)CCO2)ncc1F (centres undefined) | 1%
